# PubChem BioAssay AID651804 (National Center for Advancing Translational Sciences (NCATS), 2012)
# In all, about 1,200 compounds went through this assay and about 20 (2%) were called active. Where a call stands in place of a potency, no number is given. Not shown: some 23% with an inconclusive outcome. The sample holds actives, similar compounds and a random draw of the others, so the mix is not that of the screen. Calls follow the shape of the dose curve; as a rule, active = well fitted inhibition curve with a large enough effect; inconclusive = small, poorly fitted or top-dose-only effect; inactive = no such curve, though single readings can be large or run the other way.
# Molecular target: Transcriptional regulator ERG (Homo sapiens) (UniProt P11308)
# Sequence (P11308 whole entry, looked up): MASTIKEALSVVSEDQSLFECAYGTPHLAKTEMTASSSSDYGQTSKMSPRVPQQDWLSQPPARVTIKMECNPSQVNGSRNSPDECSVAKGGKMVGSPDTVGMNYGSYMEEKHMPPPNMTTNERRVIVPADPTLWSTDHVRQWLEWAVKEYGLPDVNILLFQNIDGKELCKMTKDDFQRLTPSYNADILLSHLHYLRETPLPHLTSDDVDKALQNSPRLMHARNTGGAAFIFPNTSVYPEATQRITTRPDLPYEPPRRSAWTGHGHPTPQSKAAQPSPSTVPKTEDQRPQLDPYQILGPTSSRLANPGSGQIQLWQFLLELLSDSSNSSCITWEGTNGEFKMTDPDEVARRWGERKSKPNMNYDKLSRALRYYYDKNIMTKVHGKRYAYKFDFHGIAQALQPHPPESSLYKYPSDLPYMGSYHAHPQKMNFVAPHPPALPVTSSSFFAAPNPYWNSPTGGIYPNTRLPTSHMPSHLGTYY
# Assay: qHTS for Small Molecule Inhibitors of the ERG Ets/DNA interaction: HTRF assay against cherry picks
# Conditions: His-ERG Ets domain with biotin-DNA; series mostly up to 154 µM
# Description: The Ets family of proteins is a family of ~30 conserved transcription factors defined by the presence of an ~85 amino acid domain referred to as the Ets domain, which mediates sequence-specific DNA binding to a core DNA element GGAA/T.The Ets family member ERG has been linked to several neoplasms. […] More extensive studies of the effects of over-expression of ERG in prostate cells have recently been carried out and have shown that over-expression of ERG results in increased invasion. […] We will carry out a high throughout screen to identify inhibitors of the interaction between ERG and DNA using a fluorescence polarization (FP) assay with a His-tagged ERG Ets domain and fluorescently-labeled DNA probes to develop small molecule inhibitors of this interaction as probes to test this hypothesis and lay the groundwork for the development of targeted therapies against ERG. This is the counterscreen against the cherry picks. NIH Molecular Libraries Probe Production Network [MLPCN] NIH Chemical Genomics Center [NCGC] Grant: NS066464 PI Name: John Bushweller, University of Virgina
# 2 ul of protein solution (200 nM ERG domain in 300mM KCl, 50mM Tris-HCl, 1mM EDTA, 1mM DTT, pH 7.5); 20 nl Control plate and compound library plate; 2 ul of 200 nM biotin-DNA; incubate for 10 min at RT; 1 ul of anti-His antibody conjugated to the long-life fluorescent cryptate donner […] (5ng/ul) and streptavidin conjugated to the acceptor compound […] (0.2 ng/ul) mix; incubate 10 min and measure FRET (Excitation = 320 nm, Emission = 615, 665 nm).
# Potency is read from the fitted curve at half-maximal effect.
row,SMILES,Potency
1,CN(C)c1ccc2c(c1)C(=NO)c1ccccc1-2,70.8 µM (active)
2,O=C(/C=C/c1ccc([N+](=O)[O-])cc1)NCc1ccco1,28.2 µM (active)
3,O=C1c2ccc3c4c(ccc(c24)C(=O)N1CCCCO)C(=O)N(CCCCO)C3=O,20 µM (active)
4,CCn1cc(S(=O)(=O)Nc2ccc(Cl)cc2F)cn1,inactive
5,CN(C(=O)COC(=O)c1ccc(F)c(S(=O)(=O)N2CCOCC2)c1)C1CCS(=O)(=O)C1 (stereo unspecified),inactive
6,Cc1cccc(NC2(C(=O)O)CCCC2)c1,inactive
7,Cc1cc(C)cc(NC(=O)CCOc2ccccc2)c1,inactive
8,Nc1cccc2nc3ccccc3cc12,50.1 µM (active)
9,CC(=O)NNc1cc(N2CCOCC2)nc(N2CCOCC2)n1,inactive
10,CSc1ccccc1NC(=O)CN(C)C(=O)/C=C/c1ccccc1,inactive
11,CN(C)CCN1C(=O)c2cccc3cc([N+](=O)[O-])cc(c23)C1=O,7.94 µM (active)
12,CCOC(=O)C(CC)Sc1ccc2nnc(-c3cccnc3)n2n1 (stereo unspecified),inactive
13,O=S(=O)(NCCNS(=O)(=O)c1ccc(F)cc1)c1ccc(F)cc1,inactive
14,CCn1ccc2c(OCC(=O)Nc3ccc(C(C)=O)cc3)cccc2c1=O,inactive
15,CC(=O)Nc1ccc(S(=O)(=O)Nc2nc3ccccc3nc2Nc2ccc(O)c(C(=O)O)c2)cc1,inactive
16,Cc1cc(N)ccc1-n1c(C)ccc1C,inactive
17,CC(=O)c1cccc(NC(=O)C(C)OC(=O)CCc2nc3ccccc3c(=O)[nH]2)c1 (stereo unspecified),inactive
18,O=C(Nc1cc(-c2nc3cc(Cl)ccc3o2)ccc1Cl)c1cccs1,inactive
19,COc1ccc(C(c2c(C)n(C)n(-c3ccccc3)c2=O)c2c(C)n(C)n(-c3ccccc3)c2=O)c(OC)c1OC,inactive
20,O=C(NC(c1ccccc1)C(Cl)Cl)c1ccccc1 (stereo unspecified),inactive
21,Cc1cc(NC(=O)CCC(=O)N(CC(=O)NC2CCCC2)c2ccc(C)c(F)c2)no1,inactive
22,O=C(OCC(=O)c1c[nH]c2ccccc12)c1ccc([N+](=O)[O-])s1,35.5 µM (active)
23,COc1cc(OC)cc(C(=O)NCC(=O)OCc2csc(-c3ccccc3)n2)c1,inactive
24,Cc1ccc(COC(=O)CCN=C2NS(=O)(=O)c3ccccc32)cc1,inactive

row,SMILES,Potency
1,COc1ccc([N+](=O)[O-])c(OC)c1C(=O)NC(=O)Nc1c(F)c(F)c(F)c(F)c1F,inactive
2,CCCN1C[C@H](CSC)C[C@@H]2c3cccc4[nH]cc(c34)C[C@H]21,14.1 µM (active)
3,Cc1cc(OCc2cc3c(cc2Cl)OCO3)c2c(C)cc(=O)oc2c1,inactive
4,O=c1[nH]c2cc(F)ccc2c2ccc(F)cc12,inactive
5,CCOc1cc(CNc2cccc3[nH]c(C)nc23)ccc1OC,inactive
6,Cc1nonc1C1CCCN1C(=O)c1cc(COc2ccc(F)cc2Cl)on1 (stereo unspecified),inactive
7,O=C(OCC(=O)c1ccc(Cl)s1)c1cncc(Br)c1,inactive
8,CCn1c(CSc2ncn[nH]2)nc2cc(C(=O)O)ccc21,inactive
9,CCc1nn2c(=O)cc(CSCC(=O)Nc3ccccc3F)nc2s1,inactive
10,C[C@H](NC(=O)[C@@H]1Cc2ccccc2CN1C(=O)OC(C)(C)C)C(=O)NC1CCCCC1,inactive
11,COC(=O)C(C)Sc1ccc2nnc(CCNS(=O)(=O)c3ccc(C)cc3)n2n1 (stereo unspecified),inactive
12,CC(=O)Nc1ccc2c(c1)NC(=O)CC2,inactive
13,Cc1cc(=O)oc2cc(OCC(=O)OCC(=O)Nc3ccc(C(C)C)cc3)ccc12,inactive
14,O=C(CSC1=NCCS1)NC(NC(=O)CSC1=NCCS1)c1ccccc1,inactive
15,CC1(C)C2CCC1(C)C(NCC(O)COc1ccc(C#N)cc1)C2 (stereo unspecified),inactive
16,CC(=O)Nc1sc2c(c1-c1nc3ccccc3s1)CCN(C(C)C)C2,3.55 µM (active)
17,O=C(Nc1ccc(-c2nc3ccccc3[nH]2)cc1)c1c(F)c(F)c(F)c(F)c1F,inactive
18,O=C(C1CCN(CCc2ccccc2)CC1)N1CCOCC1,inactive
19,CCOC(=O)CSc1nc2ccc(NC(=O)c3ccc(F)cc3)cc2s1,inactive
20,COC(=O)[C@H](Cc1ccccc1)NC(=O)C1(OC(C)=O)CC(OC(C)=O)C(OC(C)=O)C(OC(C)=O)C1 (stereo partly specified),inactive
21,CC(C)CCN1CCN(C2CCN(c3ccc4c(c3)OCO4)CC2)CC1CCO (stereo unspecified),inactive
22,CCc1cccc(C)c1NC(=O)CSc1nc(C)c(C)o1,inactive
23,COc1ccc(OCCCC(=O)Nc2cccc(C(C)=O)c2)cc1,inactive
24,Cc1ccc(S(=O)(=O)NC2CCCC(C(=O)O)C2)cc1 (stereo unspecified),inactive

row,SMILES,Potency
1,CCOCCn1c(CN2CCCCC2)nc2c1c(=O)n(C)c(=O)n2C,inactive
2,CCCC(NC(=O)C(C)Sc1nnnn1C1CC1)c1ccccc1 (stereo unspecified),inactive
3,COc1cc(CCC(=O)Nc2ccc(Br)c(C(F)(F)F)c2)cc(OC)c1OC,inactive
4,CCCN(CC(=O)Nc1ccc(F)c(F)c1F)C(=O)C1CC(=O)N(Cc2ccccc2)C1 (stereo unspecified),inactive
5,Cc1ccnn1-c1ccc(C(=O)OCC(=O)Nc2ccc(F)cc2)cc1,inactive
6,CNC(=O)C(=O)NCCN1CCN(C(=O)c2ccc([N+](=O)[O-])cc2)CC1,inactive
7,O=C(C1CC(=O)N(c2ccc(Cl)cc2)C1)N1CCCCCC1 (stereo unspecified),inactive
8,O=C1CC(Cc2ccccc2)C(=O)N1c1ccc(Cl)cn1 (stereo unspecified),inactive
9,C=CCn1c2ccccc2c2nnc(SCC(=O)NC(C(=O)OC)C(C)C)nc21 (stereo unspecified),inactive
10,O=C1[C@H]2[C@@H](c3ccc(F)cc3)N3C(=O)N(c4cccc(F)c4)C(=O)[C@@]3(Cc3ccccc3)[C@H]2C(=O)N1C1CCCCC1,inactive
11,CCCCn1c(N)c(N(CC)C(=O)c2ccc(C#N)cc2)c(=O)[nH]c1=O,inactive
12,CCOC(=O)C1CN(S(=O)(=O)c2cc(OC)ccc2OC)C1,inactive
13,O=C1C(SCCO)=C(SCCO)C(=O)c2ccccc21,50.1 µM (active)
14,CCc1cc(C(=O)OC)c(NC(=O)CN2CCN(C(=O)C3CCCO3)CC2)s1 (stereo unspecified),inactive
15,CCN(C(=O)COC(=O)c1ccc(=O)n(Cc2ccccc2)n1)C1CCS(=O)(=O)C1 (stereo unspecified),inactive
16,O=C(CCN=C1NS(=O)(=O)c2ccccc21)OCc1ccccc1,inactive
17,Cc1ccccc1-n1c(=O)n(CCc2ccccc2)c(=O)c2[nH]cnc21,inactive
18,COc1ccc(S(=O)(=O)NNC(=S)NCCc2ccccc2)c(OC)c1,inactive
19,CC1(c2ccccc2Cl)NC(=O)N(CC(=O)Nc2ccccc2OC(F)F)C1=O (stereo unspecified),inactive
20,CCC(Oc1ccccc1F)C(=O)NCCCn1ccnc1 (stereo unspecified),inactive
21,CC1CCN(S(=O)(=O)c2ccc(Cl)s2)CC1,inactive
22,Cc1[nH]c2ccc(C(=O)OCC(=O)Nc3cccc(S(N)(=O)=O)c3)cc2c1C,inactive
23,NC(=O)c1ccccc1NCC(=O)c1ccc(F)cc1,inactive
24,c1ccc(Oc2ncnc3ccccc23)cc1,inactive

row,SMILES,Potency
1,Cc1cc(C)nc(N2CCN(c3nnnn3-c3ccccc3)CC2)n1,inactive
2,COC(=O)C1=C(C)NC(C)=C(C(=O)OC)C1c1ccc(-c2cccc(Cl)c2Cl)o1,inactive
3,OC(CN1CCCCC1)Cn1c2ccccc2c2cc(Br)ccc21 (stereo unspecified),inactive
4,COc1ccc(C(=O)N[C@H](C(=O)N2CCN(c3ccccc3F)CC2)C(C)C)cc1,inactive
5,CCC(c1nnnn1Cc1ccc(F)cc1)N1CCN(C)CC1 (stereo unspecified),inactive
6,O=S(=O)(c1ccccc1)c1cnc(-c2cccnc2)nc1-c1ccccc1,inactive
7,CCCC(=O)Nn1cnc2c(c1=O)C1(CCCCC1)Cc1ccccc1-2,inactive
8,O=C(CNC(=S)N(Cc1ccccc1)Cc1cccnc1)NC1CCCCC1,inactive
9,COC(=O)Cc1ccc(NC(=S)NC(C)(C)C)cc1,inactive
10,COc1ccc(NC2CCCN(C(=O)C3(C)CCCCC3)C2)cc1OC (stereo unspecified),inactive
11,N#Cc1c(SCc2c(Cl)cccc2Cl)nc(N)[nH]c1=S,inactive
12,COc1cc(NC(=O)COC(=O)CNC(=O)C2CCCCC2)cc(OC)c1,inactive
13,COc1ccc(S(=O)(=O)N2CCCC(C(F)(F)F)C2)cc1 (stereo unspecified),inactive
14,COc1ccc(Nc2ncnc3sccc23)cc1OC,inactive
15,COc1ccc(C(=O)c2cccc(C(=O)c3ccc(OC)c(C)c3)c2)cc1C,inactive
16,CCN(CC)c1ccc([N+](=O)[O-])cc1C(=O)O,inactive
17,COC(=O)Nc1ccc(S(=O)(=O)NNC(=O)c2c(O)c3ccccc3n(C)c2=O)cc1,inactive
18,Cc1cc(C)nc(N2CCCC(C(=O)Nc3ccc(F)cc3)C2)n1 (stereo unspecified),inactive
19,S=C(NCc1ccco1)N1CCN(c2ccccn2)CC1,inactive
20,Cc1nccn1C[C@@H]1CCc2c(c3ccccc3n2C)C1=O,inactive
21,COc1ccc(NC(=O)CSc2nc(C)c3c(c2C#N)CCCC3)cc1,inactive
22,COC(=O)c1ccccc1SC(CC(=O)c1ccccc1)c1ccc(F)cc1 (stereo unspecified),inactive
23,Cc1cc(S(=O)(=O)N2CCOCC2)ccc1OCC(=O)Nc1ccc(F)c(Cl)c1,inactive
24,Cc1cccc(C(=O)N[C@H](C(=O)Nc2ccc(C)c(S(=O)(=O)N(C)C)c2)C(C)C)c1,inactive

row,SMILES,Potency
1,CC(NC(=O)c1ccco1)c1nc(-c2ccc(C(C)(C)C)cc2)no1 (stereo unspecified),inactive
2,N#Cc1c(NC(=O)CCCN2C(=O)c3ccccc3C2=O)oc(-c2ccccc2)c1-c1ccccc1,inactive
3,COc1ccccc1NS(=O)(=O)c1ccc(C)c(NC(=O)c2c(C)noc2C)c1,inactive
4,COCCNC(=O)Cn1c(=O)n(CCCC(=O)NCc2ccc3c(c2)OCO3)c(=O)c2sccc21,inactive
5,COc1cccc(-c2nn(C)c3sc(C(=O)NCc4ccc(OC)cc4OC)cc23)c1,inactive
6,CC(=O)NC(CC(=O)Nc1nc(-c2ccccc2)c(C(C)=O)s1)c1ccccc1 (stereo unspecified),inactive
7,Cc1cccc(NC(=O)c2ccccc2NC(=O)c2ccco2)c1,inactive
8,CCc1ccc(NC(=O)/C(C#N)=C/c2cc3ccc(C)cc3nc2N2CCOCC2)cc1,inactive
9,CNCCCOc1cc(C)cc(C)c1C,inactive
10,CCn1nc(C)c(CNC(=O)c2cc(COc3ccccc3SC)on2)c1C,inactive
11,CC(Oc1ccc(C(=O)c2ccc(F)cc2)cc1)C(=O)N1CCOCC1 (stereo unspecified),inactive
12,COc1ccc(-c2cc(N)n(S(=O)(=O)Cc3ccccc3)n2)c(OC)c1,inactive
13,Cc1noc(C)c1S(=O)(=O)N(CC(=O)NCc1ccc(F)cc1)c1ccc(C(C)C)cc1,inactive
14,COc1cccc2c1C(=N)c1c(O)c3c(c(O)c1C2=O)CC(O)(C(C)=O)CC3OC1CC(N)C(O)C(C)O1 (stereo unspecified),3.98 µM (active)
15,CCOc1ccccc1N1CCN(C(=O)c2cc(S(=O)(=O)N(C)C)ccc2N2CCCC2)CC1,inactive
16,Cc1nc(Nc2cccc(F)c2)c2oc3ccccc3c2n1,inactive
17,COc1ccc(C(=O)NCc2ccc(OCCN(C)C)cc2)cc1OC,inactive
18,CN(C)C=NC(=O)c1cc(C(=O)c2ccc(Cl)cc2)c[nH]1,inactive
19,CC(=O)c1ccc(OCc2ccc(Oc3c(Cl)cccc3[N+](=O)[O-])cc2)cc1,inactive
20,COc1ccc(-n2c(=O)c3c4c(sc3n(Cc3ccc(C(C)(C)C)cc3)c2=O)CCC4)c(OC)c1,inactive
